Source: the supplement of paper PMC3545927
The list shows a part of the results. No count for the full screen is at hand.

Target: furin, P09958
Assay: furin cleavage Z-score vs untreated control; higher = more cleavage, active = 3.5 or more, inactive = 1 or less, 8 variable residues between constant flanks
In short: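 The cleavage Z-score was derived for purified furin acting on 8-mer peptides held on magnetic beads and fused to a cDNA oligonucleotide. Digests lasted 7.5, 15 or 30 min at 1:10 enzyme:substrate in 50 mM HEPES pH 7.5 with CaCl2 and NaCl. Sequencing counts of released DNA, log-transformed against furin-free reactions, were lowess-adjusted and scaled by median absolute deviation.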

Chain of furin, P09958 (P09958 whole entry): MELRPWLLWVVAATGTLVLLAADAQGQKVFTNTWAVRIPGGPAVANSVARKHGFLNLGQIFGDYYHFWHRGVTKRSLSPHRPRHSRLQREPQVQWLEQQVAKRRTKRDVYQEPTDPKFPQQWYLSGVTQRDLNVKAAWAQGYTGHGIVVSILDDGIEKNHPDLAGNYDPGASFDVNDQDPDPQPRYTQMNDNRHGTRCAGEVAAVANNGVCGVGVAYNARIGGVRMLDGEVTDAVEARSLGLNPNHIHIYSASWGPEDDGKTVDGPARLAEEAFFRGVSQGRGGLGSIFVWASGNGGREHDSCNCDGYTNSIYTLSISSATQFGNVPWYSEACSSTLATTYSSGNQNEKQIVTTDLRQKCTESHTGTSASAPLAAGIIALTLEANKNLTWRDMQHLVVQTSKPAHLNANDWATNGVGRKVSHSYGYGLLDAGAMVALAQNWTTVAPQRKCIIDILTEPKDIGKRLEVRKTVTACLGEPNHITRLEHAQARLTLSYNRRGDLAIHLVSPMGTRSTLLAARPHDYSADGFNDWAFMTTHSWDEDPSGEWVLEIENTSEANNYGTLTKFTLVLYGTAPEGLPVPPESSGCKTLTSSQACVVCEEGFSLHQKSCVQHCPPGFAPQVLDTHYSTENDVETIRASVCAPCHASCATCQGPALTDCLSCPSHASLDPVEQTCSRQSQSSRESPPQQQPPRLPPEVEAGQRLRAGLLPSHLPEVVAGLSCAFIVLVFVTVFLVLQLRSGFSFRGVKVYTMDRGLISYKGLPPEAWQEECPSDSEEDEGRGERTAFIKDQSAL

| Sequence | furin cleavage Z-score (7.5 min) | furin cleavage Z-score (15 min) | furin cleavage Z-score (30 min) |
| --- | --- | --- | --- |
| CAEPVTSTWVAGNASASA [HC2179] | 1.29 | -0.789 (inactive) | 0.354 (inactive) |
| CARKKRGYRDAGNASASA [FS-1856] | 10.5 (active) | 11.2 (active) | 8.83 (active) |
| CASSNRLARFAGNASASA [FS-1284] | 3.54 (active) | 4.58 (active) | 6.02 (active) |
| CARFARYYRDAGNASASA [FS-373] | 4.68 (active) | 4.65 (active) | 5.39 (active) |
| CARKKREIRSAGNASASA [FS-2962] | 14.3 (active) | 12.6 (active) | 10.5 (active) |
| CARKKKGKADAGNASASA [FS-2690] | 0.358 (inactive) | -1.8 (inactive) | -1.17 (inactive) |
| CASSIASWAIAGNASASA [HC514] | 0.395 (inactive) | 0.651 (inactive) | 2.3 |
| CAMEECSQHLAGNASASA [HC14] | 1.42 | 0.653 (inactive) | 1.44 |
| CARKKREITEAGNASASA [FS-2963] | 11.3 (active) | 12.7 (active) | 9.25 (active) |
| CASSNRSYRDAGNASASA [FS-1419] | 2.48 | 3.58 (active) | 4.08 (active) |
| CASMGREIRSAGNASASA [FS-1082] | 4.08 (active) | 3.82 (active) | 3.6 (active) |
| CAVVCCSMWYAGNASASA [HC2068] | 1.14 | -0.944 (inactive) | 0.031 (inactive) |
| CACGNTLTCYAGNASASA [HC1515] | -0.25 (inactive) | -2.28 (inactive) | -1.28 (inactive) |
| CARGDSRGSLAGNASASA [HC733] | -0.929 (inactive) | -0.316 (inactive) | -0.341 (inactive) |
| CALTCYIKARAGNASASA [HC1517] | -0.101 (inactive) | 0.266 (inactive) | 1.28 |
| CAGRCREKRRAGNASASA [FS-431] | 6.37 (active) | 7.82 (active) | 6.78 (active) |
| CAMWHREKRRAGNASASA [FS-1141] | 5.25 (active) | 5.23 (active) | 5.34 (active) |
| CARSSRDSSAAGNASASA [FS-2092] | -0.528 (inactive) | -0.415 (inactive) | -0.31 (inactive) |
| CARSSRSNGRAGNASASA [FS-3097] | -1.39 (inactive) | -0.51 (inactive) | -1.39 (inactive) |
| CARSSREKRRAGNASASA [FS-377] | 6.18 (active) | 7.1 (active) | 5.14 (active) |
| CARSSRHPRRAGNASASA [FS-714] | 5.43 (active) | 9.72 (active) | 6.86 (active) |
| CAPQGDAAQKAGNASASA [NG3] | -0.23 (inactive) | -2.31 (inactive) | 0.729 (inactive) |
| CAVRVLEDGVAGNASASA [HC238] | -0.328 (inactive) | -0.295 (inactive) | 0.54 (inactive) |

| Sequence | furin cleavage Z-score (7.5 min) | furin cleavage Z-score (15 min) | furin cleavage Z-score (30 min) |
| --- | --- | --- | --- |
| CARGKRSLDGAGNASASA [FS-2018] | 10.4 (active) | 10.4 (active) | 8.84 (active) |
| CARSFRSGDGAGNASASA [FS-2086] | 0.521 (inactive) | -1.18 (inactive) | 0.00797 (inactive) |
| CARGKRHLQGAGNASASA [FS-2671] | 8.58 (active) | 8.16 (active) | 8.59 (active) |
| CARGSRPSWGAGNASASA [HC211] | -1.28 (inactive) | -0.0322 (inactive) | -1.24 (inactive) |
| CAEVPCHQPSAGNASASA [HC2382] | 0.495 (inactive) | -0.572 (inactive) | 1.13 |
| CAFLADGGCSAGNASASA [HC810] | -0.0827 (inactive) | -0.994 (inactive) | -0.4 (inactive) |
| CAVVCCKMSYAGNASASA [HC111] | 2.65 | 1.75 | 0.575 (inactive) |
| CAYKSRTKRSAGNASASA [FS-1581] | 12.8 (active) | 13.7 (active) | 8.1 (active) |
| CAGRSRPDRSAGNASASA [FS-533] | 5.97 (active) | 7.05 (active) | 7.1 (active) |
| CAGRSRTKRSAGNASASA [FS-1332] | 10.4 (active) | 9.78 (active) | 7.49 (active) |
| CAHRGVTKRSAGNASASA [FS-1593] | 6.75 (active) | 7.15 (active) | 6.87 (active) |
| CAFCVQPEKGAGNASASA [HC1443] | -1.06 (inactive) | -0.187 (inactive) | 0.825 (inactive) |
| CAVVTCSMSYAGNASASA [HC2038] | 0.204 (inactive) | -0.0386 (inactive) | -0.133 (inactive) |
| CASTPCSNHLAGNASASA [HC2541] | 0.901 (inactive) | 1.16 | 0.705 (inactive) |
| CAHRGPARRSAGNASASA [FS-1533] | 2.51 | 2.95 | 4.27 (active) |
| CASHQRTKRSAGNASASA [FS-1165] | 8.79 (active) | 9.17 (active) | 6.69 (active) |
| CAKKQETKRSAGNASASA [FS-675] | -0.996 (inactive) | 0.0553 (inactive) | 0.952 (inactive) |
| CAAKHRTKRSAGNASASA [FS-746] | 14.6 (active) | 14.7 (active) | 10.8 (active) |
| CAEVPCHRPNAGNASASA [HC2421] | -0.123 (inactive) | 0.813 (inactive) | 1.61 |
| CAVVCPSMSYAGNASASA [HC100] | -0.389 (inactive) | 0.782 (inactive) | 1.57 |
| CAEQWRSRRSAGNASASA [FS-993] | 10.6 (active) | 9.84 (active) | 7.38 (active) |
| CAEQIRQDRSAGNASASA [FS-1453] | -0.0806 (inactive) | 0.259 (inactive) | 0.047 (inactive) |
| CAHAWRSRRSAGNASASA [FS-1629] | 10.5 (active) | 8.73 (active) | 8.99 (active) |
